Cav3 T inh – inhibitors of human Cav3.2 T-type calcium channel; O95180; Cav3.2-expressing cells, Fluo-4 calcium fluorescence FDSS; hits give low values; B-score at 10 µM; 100,000 compounds, 4% hits; AID 449739;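 active = single-dose well whose peak fluorescence ratio is a statistical outlier from its plate by either plate-standardised score or position-corrected B-score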
CYP2C9 act – activators of human CYP2C9 | activation factor at 5 µM | AID 1024 | recombinant CYP2C9, luciferin-H conversion, luminescence; hits give high values; factor 1 = untreated enzyme, 0 = blocked | P11712 | 96,000 compounds, 1.4% hits;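 active = activation factor of 2 or more for CYP2C9 at a 5 µM dose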;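 also: 0 = sulfaphenazole-blocked wells and 1 = vehicle-only wells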
Target sequence (P11712 whole entry, looked up): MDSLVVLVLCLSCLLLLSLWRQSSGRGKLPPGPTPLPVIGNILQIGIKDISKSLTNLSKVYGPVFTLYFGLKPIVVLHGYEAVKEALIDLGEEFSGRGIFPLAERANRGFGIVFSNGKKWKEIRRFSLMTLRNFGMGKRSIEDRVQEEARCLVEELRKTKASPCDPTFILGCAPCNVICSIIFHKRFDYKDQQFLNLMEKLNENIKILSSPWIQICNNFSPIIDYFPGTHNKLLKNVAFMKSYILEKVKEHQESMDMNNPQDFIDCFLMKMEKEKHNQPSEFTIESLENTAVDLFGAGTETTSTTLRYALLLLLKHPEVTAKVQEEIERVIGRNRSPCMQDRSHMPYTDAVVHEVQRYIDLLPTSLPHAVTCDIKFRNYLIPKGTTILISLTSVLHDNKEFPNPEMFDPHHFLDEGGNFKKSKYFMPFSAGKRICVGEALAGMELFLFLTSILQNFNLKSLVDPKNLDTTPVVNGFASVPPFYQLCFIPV
CYP2C19 act – activators of human cytochrome P450 2C19 | activation factor at 5 µM | P33261 | recombinant CYP2C19, luciferin-H EGE luminescence; hits give high values; 0 = fully inhibited enzyme, 1 = untreated enzyme | 96,000 tested, under 10 active | AID 1025;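 active = activation factor of at least 2 at 5 µM in the primary screen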;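 also: 0 = wells with 2.5 mM tranylcypromine and 1 = vehicle-only wells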
CYP2C19 inh – human CYP2C19 inhibition; inhibition, % at 5 µM; P33261; AID 778; CYP2C19 Supersomes, luciferin-H EGE luminescence, 30 min; 96,000 compounds, 21% hits;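 active = CYP2C19 inhibition above a set limit at 5 µM in the primary screen, cut at about 50% in these data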;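 also: plate controls were negative control wells for no effect and 2.5 mM tranylcypromine positive control for full effect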
CYP2C9 inh – blocks human cytochrome P450 2C9; 96,000 compounds, 20% hits; inhibition, % at 5 µM; P11712; AID 777; CYP2C9 Supersomes, luciferin-H conversion, luminescence;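 active = blocking of liver enzyme CYP2C9 beyond about 50% at 5 µM, limit read from the data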
The depositor's hits bear a star; · = no result shown. In the library only some 27% were active in any assay of this set; here they are far more common.

SMILES	Cav3 T inh	CYP2C9 act	CYP2C19 act	CYP2C19 inh	CYP2C9 inh
C/C(=N\NC(=O)CC1N=C(Cc2ccccc2)NNC1=O)c1ccccc1 (configuration not stated)	0.75	1.1	1	4	-9
CCC(=O)Nc1ccc(-c2nnc(SCc3ccc(C(=O)Nc4nccs4)cc3)n2CC)cc1	0.31	0.5	0.8	18	48
Cn1cccc1Cc1nnc(SCC(=O)NCc2ccccc2Cl)n1-c1ccc(F)cc1	-3.7	0.4	0.5	52*	62*
CCC(C)(C)NC(=O)C(c1ccco1)N(C(=O)c1csnn1)c1cccc(F)c1 (configuration not stated)	0.51	1.1	0.9	13	-10
COc1ccc(C(=O)N2CCN(c3cccc(Cl)c3)CC2)cc1	-0.87	·	·	·	·
CCN(CC)CCNC(=O)c1cc2c(-c3ccc(Cl)cc3)nn(C)c2s1	0.98	0.8	0.8	18	18
Cc1ccc(S(=O)(=O)NC(CC(C)C)C(=O)Nc2nccs2)cc1 (configuration not stated)	·	0.2	0.6	43	81*
O=C(Nc1ccc(NC(=O)C2CCCCC2)nc1)c1ccco1	0.3	0.7	0.4	61*	32
COc1cccc(C2CC(c3c(Cl)cccc3Cl)n3nc(N)nc3N2)c1 (configuration not stated)	1	0.9	0.8	19	9
O=C1CCCN1CCNC(=S)Nc1ccccc1	0.36	0.5	0.8	19	52*
Cc1ccc(NC(=O)NCCCc2ccccc2)cc1	-1	0.8	0.4	59*	24
COC(=O)c1ccccc1NC(=O)CSCC(=O)Nc1ccc(F)cc1	-0.0045	0.6	0.4	59*	35
O=S(=O)(Nc1ccc2c(c1)OCO2)c1cccs1	0.2	0.3	0.1	91*	66*
CCCC(=O)N1CCN(c2ccc(NC(=O)c3cc4ccccc4o3)cc2Cl)CC1	-2.7	0.2	0.2	81*	82*
CCCCn1c(-c2ccncc2)nc2c1c(=O)[nH]c(=O)n2CC(C)C	3.1*	0.8	0.9	12	18
CCN1CCN(S(=O)(=O)c2cc(OC)c(Cl)cc2OC)CC1	0.49	1.1	0.6	39	-10
COC(=O)N[C@H](CC(C)=O)c1ccccc1	-0.074	·	·	·	·
O=C(NCC1CCCO1)c1csc2c1CCCC2 (configuration not stated)	0.76	1.5	1	0	-47
COC(=O)Nc1sc2c(c1C(N)=O)CCCCCC2	-0.15	1.1	0.5	55*	-8
Clc1ccc(NCn2cncn2)nc1	0.82	0.6	0.9	14	37
CC1(C)NC(=O)N(CCCCOc2ccc(Cl)cc2)C1=O	-0.36	0.6	0.1	86*	44
CCc1ccc(CCC(=O)Nc2nccs2)o1	-0.038	0.5	0.4	58*	48
CC1(C)N=C(SCC(=O)Nc2ccc(Cl)cc2)C(c2ccc(Cl)cc2)=N1	-0.76	0.6	0.6	38	40
Cc1ccc(C2=Nc3ccccc3NC(C)(c3ccc(C)o3)C2)o1 (configuration not stated)	-5.3*	0.3	0.1	95*	69*
CC(C)n1cnc2cc(NCc3ccccn3)ccc21	-0.3	0.8	1	2	18
SMILES	Cav3 T inh	CYP2C9 act	CYP2C19 act	CYP2C19 inh	CYP2C9 inh
CCCNS(=O)(=O)c1ccc(CCC(=O)NCC2CCCO2)cc1 (configuration not stated)	-0.0039	·	·	·	·
O=C(Nc1ncc(Br)s1)C1CCCN1S(=O)(=O)c1cccc2cccnc12 (configuration not stated)	0.09	0.6	0.9	14	40
O=C(OCn1ncc(Cl)c(Cl)c1=O)c1ccccc1Cl	1.5	1.2	0.2	78*	-17
Cc1[nH]c2ccccc2c1C1C(c2ccccc2)=NN=C(C(C)C)N1O (configuration not stated)	-5.4*	·	·	·	·
C=CCN(c1ccccc1)S(=O)(=O)c1ccc2c(c1)oc(=O)n2C	-0.088	0.8	0.1	87*	22
Cc1ccc2c(c1)N(CCC(=O)NCc1cccnc1)C(=O)CO2	0.63	0.8	0.6	44	20
Cc1c(Cc2ccccc2)c(=O)oc2c(CN(C)C)c(O)c(Cl)cc12	0.8	·	·	·	·
CCOC(=O)C1=NN(c2cccc(Cl)c2)C2=NC(C)=C(C(=O)OC)C(c3cccs3)N12 (configuration not stated)	-3.3	·	·	·	·
CC(C)(C)C(=O)c1no[n+]([O-])c1/C(=N/O)C(C)(C)C	-7.9*	0.9	0.4	59*	12
O=C(NCC(=O)N1CCCCC1)c1ccc(Cl)cc1Cl	0.61	1.2	0.5	46	-20
